# Hits are enriched below; roughly 0.9% of the tested compounds scored in any of these assays.
# APEX1 inh: qHTS Assay for Inhibitors of the Human Apurinic/apyrimidinic Endonuclease 1 (APE1). recombinant APE1, TAMRA/BHQ-2 abasic DNA cleavage fluorescence. AID 2517, 2012. DNA repair nuclease/redox regulator APEX1 (Homo sapiens), P27695. 0.35% of 350,000 active. Potency, µM (highest dose often 65.8 µM), for inactives: at the top dose activity change, negative = inhibition, usual class: inhibitors;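 also: plate controls were vehicle for no effect and reference inhibitor for full effect; nearly all actives have a fitted effect of over 55% in size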
#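 Readout is kinetic fluorescence (ex 525, em 598 nm) from cleavage of 50 nM TAMRA/BHQ-2 THF abasic duplex by 0.75 nM APE1, compound added 15 min beforehand at RT.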
# TDP1 inh: qHTS Assay for Inhibitors of Tyrosyl-DNA Phosphodiesterase (TDP1); Potency, µM (titrated, usually from 130 µM), for the others: at the top dose activity change, negative = inhibition, usual class: inhibitors; 0.28% of 350,000 active; recombinant TDP1, AlphaScreen DNA substrate cleavage; also: nearly all actives have a fitted effect of over 40% in size
# Target sequence (Q9NUW8 whole entry, looked up): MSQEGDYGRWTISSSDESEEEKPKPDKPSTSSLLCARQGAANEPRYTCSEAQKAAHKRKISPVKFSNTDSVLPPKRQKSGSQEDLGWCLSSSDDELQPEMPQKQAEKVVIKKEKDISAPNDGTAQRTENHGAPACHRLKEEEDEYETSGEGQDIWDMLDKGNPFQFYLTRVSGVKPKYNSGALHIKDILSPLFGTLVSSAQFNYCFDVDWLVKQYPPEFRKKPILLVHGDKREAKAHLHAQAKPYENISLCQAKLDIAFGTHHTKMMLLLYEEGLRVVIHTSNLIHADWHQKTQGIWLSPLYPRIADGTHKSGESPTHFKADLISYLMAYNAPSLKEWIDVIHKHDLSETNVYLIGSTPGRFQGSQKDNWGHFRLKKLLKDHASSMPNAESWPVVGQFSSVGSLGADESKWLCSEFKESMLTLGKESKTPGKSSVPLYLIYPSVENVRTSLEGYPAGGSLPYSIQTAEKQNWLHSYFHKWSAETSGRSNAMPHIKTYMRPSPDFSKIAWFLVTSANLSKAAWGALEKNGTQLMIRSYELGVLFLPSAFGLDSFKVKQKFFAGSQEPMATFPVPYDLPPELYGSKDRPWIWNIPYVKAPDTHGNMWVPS
#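 Compounds were preincubated with Tdp1 (1 nM final) for 15 min at room temperature before substrate (15 nM final) started a 5 min reaction; beads (10 ug/ml final) were then added for 10 min before AlphaScreen detection.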
# LMNA splice mod: qHTS Assay for Modulators of Lamin A Splicing; Potency, µM (doses to about 46.1 µM), for inactives: top-dose ratio change, negative = inhibition, most hits filed as inhibitors; HeLa LMNA splicing GFP/RFP minigene ratio, 48 h; 0.01% of 200,000 active; AID 1487, 2009; active = well fitted inhibition curve with a large enough effect in the signal ratio, with a control signal flat, not every such curve was filed as active; inconclusive = small, poorly fitted or top-dose-only effect, or effect the other way, or a change in a side signal; the % refers to the signal ratio
#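 S3 HeLa stable clones carrying a lamin A-EGFP splicing minigene plus DsRed2 were seeded at 600 cells/well in Opti-MEM with 2% FBS, pin-dosed and incubated 48 h at 37°C. Acumen cytometry (488 nm) gave the GFP/RFP total-intensity ratio.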
# BLM inh-1: qHTS Assay for Inhibitors of Bloom's syndrome helicase (BLM). recombinant BLM DNA unwinding, fluorescence dequenching. Potency, µM (series often up to 56.1 µM), without a hit: at the highest dose activity change, negative = inhibition, hits mostly inhibitors. 0.2% of 350,000 active. AID 2528, 2010;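 also: plate controls were vehicle for no effect and no enzyme for full effect; nearly all actives have a fitted effect of over 35% in size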
# RECQ1 helicase: qHTS Assay for Inhibitors of RecQ-Like Dna Helicase 1 (RECQ1); 0.54% of 240,000 active; Potency, µM (top dose mostly 57.3 µM), without a hit: top-dose activity, negative = inhibition, actives largely listed as inhibitors; RECQ1 DNA unwinding, red fluorescence kinetic read; AID 2549, 2010; ATP-dependent DNA helicase Q1 (Homo sapiens), P46063;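 also: plate controls were vehicle for no effect and no enzyme for full effect; nearly all actives have a fitted effect of over 30% in size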
#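 RECQ1T1 50 nM; forked duplex (20 bp + 30-nt ss tails) 200 nM, ATP 2 mM final; pH 8.0, 2 mM MgCl2, 2.5 ug/ml poly(dI-dC); 15 min compound preincubation; discontinuous kinetic read over 2 h at RT.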
# KAT2A inh: qHTS Assay for Inhibitors of GCN5L2; Histone acetyltransferase KAT2A (Homo sapiens), Q92830; GCN5L2 HAT assay, ThioGlo1 CoA-SH fluorescence; 0.21% of 390,000 active; Potency, µM (titrated, usually from 58.9 µM), without a hit: at the top dose activity change, negative = inhibition, most hits filed as inhibitors; AID 504327, 2011
#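 GCN5L2 (20nM final) in 50mM HEPES, 0.1mM EDTA pH 7.5, 0.01% Tween-20 was preincubated 15 min at room temperature with compound, then given ThioGlo1 (50uM), H3(1-25) peptide (75uM) and acetyl-CoA (70uM); CoA-thiol fluorescence (Ex340/Em540) was read at 0 and 20 min.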
# BLM inh-2: qHTS Confirmation Assay for Inhibitors of Bloom's syndrome helicase (BLM); shares compounds with BLM inh-1; BLM DNA unwinding, fluorescence quenching, biochemical; Potency, µM, for the others: max response, negative = inhibition, hits mostly inhibitors; 40% of 220 active;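 also: strand separation dequenches TAMRA so unwinding raises red fluorescence; series mostly up to about 69 µM; nearly all actives have a fitted effect of over 45% in size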
# The depositor's hits bear a star; i = inactive; u = inconclusive; x = not tested or not shown; [ ] = another dose, or the depositor's remark. Unless noted, calls follow the shape of the dose curve; as a rule, active = well fitted curve in the direction sought with a large enough effect; inconclusive = small, poorly fitted or top-dose-only effect, or another doubt; inactive = no such curve, though single readings can be large; an effect the other way counts as inactive or inconclusive. Unless noted, % is scaled to controls: 0 for no effect and ±100 for the full control effect; potency is read from the fitted curve at half-maximal effect.
SMILES,APEX1 inh,TDP1 inh,LMNA splice mod,BLM inh-1,RECQ1 helicase,KAT2A inh,BLM inh-2
Cc1cc(C)cc(NC(=O)CSc2nc3ccccc3nc2N2CCCC2)c1,7%,x,x,-8%,x,u,x
CC(=O)OCON[N+]([O-])=NC1CCCCC1,2%,12%,x,4%,11%,x,x
O=C(NCc1ccco1)C(=O)NCC1OCCN1S(=O)(=O)c1ccc(F)cc1 (configuration not stated),-2%,-1%,10%,-5%,i,-3%,x
CC(C)(C)OC(=O)NC(Cc1ccccc1)C(O)c1ccco1 (configuration not stated),u,4%,x,-2%,-5%,x,x
CCOc1ccc(-c2nc(SCC(=O)Nc3cc(F)ccc3F)n3[nH]c(=O)cc3n2)cc1,x,x,x,10µM*,x,5%,11µM*
O=C(c1ccccc1)N1CCCc2ccccc21,-1%,-3%,-9%,-4%,2%,-1%,x
CCOc1ccc(-c2nc(SCC(=O)Nc3ccc(C)c(C)c3)n3[nH]c(=O)cc3n2)cc1,x,0%,x,14µM*,x,-5%,18µM*
CN1CCN(C(=O)C2CCCCC2)CC1,x,4%,x,-1%,x,0%,x
CCn1c(O)c(/C=C/C=C/C=Nc2ccccc2)sc1=S,-7%,8%,19%[46 µM],-11%,i,-3%,x
O=C1CCc2cc(S(=O)(=O)Nc3ccccc3-c3ccccc3)ccc2N1,x,2%,x,x,x,x,x
O=C(CSc1nc2ccccc2[nH]1)NCc1ccccc1,44%,6%,x,0%,x,2%,x
CN(C)c1ccc(O)c2c1CC1CC3[C@@H](N(C)C)C(=O)C(C(N)=O)C(=O)[C@]3(O)C(=O)C1C2=O (some centres not stated),39%,x,x,x,x,-28%,x
COc1cc(/C=C2\SC(=S)N(C(C(=O)O)c3ccccc3)C2=O)cc(OC)c1OC (configuration not stated),-3%,x,x,-2%,0%,-8%,x
N#Cc1c2nc3ccccc3nc2n2cc(NC(=O)c3ccc(F)cc3)ccc12,4%,3%,4%,13µM*,-6%,-18%,7.3µM*
N#C/C(=C\c1ccc(OC(=O)c2cccs2)cc1)c1nc2ccccc2[nH]1,7%,-4%,-9%,20µM*,7%,-12%,-8%
COc1ccccc1CNC(=O)/C=C/c1ccc(Br)o1,14%,-10%,x,10µM*,-9%,u,-11%
COc1ccc(OC)c(NC(=O)COC(=O)c2cc3c(s2)CCC3)c1,12%,2.8µM*,u,16µM*,u,-3%,18µM*
C=C1C=CS(=O)(=O)N(Cc2ccccc2)C1,-4%,1%,x,-5%,i,x,x
O=C(O)C1CSC(c2ccco2)N1 (configuration not stated),14µM*,x,24%[46 µM],25µM*,32µM*,u,3%
COC(=O)c1c(NC(=O)CN2C(=O)NC3(CCC(C(C)(C)C)CC3)C2=O)sc2c1CCCCC2 (configuration not stated),4%,3%,-6%,-1%,-3%,-5%,x
